# Data published in PubChem BioAssay AID1259418 (Broad Institute, 2018).
# Out of some 3,400 compounds screened, about 840 (25%) were called active. Inconclusive results (about 11%) are left out. A selection follows. Measured potencies and affinities stand elsewhere. Unmarked numbers belong to inactive results.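 Rule for the calls: active = fitted half-maximal concentration of signal decrease at or below twice the sample's top tested concentration; inconclusive = flat curve between -70 and -30 percent, or poor fit; inactive = flat within 30 percent, signal rise, or potency above limit.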
# Test: inhibitors of Toxoplasma growth in IFN-γ-primed HeLa – cell-based, ME49Luc, luciferase, 72 h, dose response (AID 1259418)
# Conditions: T. gondii ME49Luc in IFN-y HeLa, stronger effect = lower value, -100% = high-dose IFN-γ control wells; at 19.5 µM unless noted
row,Compound,max activity
1,Cc1ccc(C)c(-c2coc(-c3ccc(NC(=O)Nc4ccccc4)cc3)n2)c1,17.8% [at 0.16 µM]
2,CCOCC1CC2(CCN(C(=O)COc3ccc(C)cc3)CC2)CO1 (stereo unspecified),14.2%
3,O=C(CC1N=C2c3ccccc3N=C(SCc3cc(=O)n4cc(Cl)ccc4n3)N2C1=O)NC1CCCCC1 (stereo unspecified),36.6% [at 10 µM]
4,FC(F)(F)c1cccc(N2CCN(c3nc(-c4ccc(Cl)cc4)nc4ccccc34)CC2)c1,-11.2% [at 0.16 µM]
5,Cc1cccc(NC(=O)N2CCN(Cc3nc(-c4cccc(Cl)c4)oc3C)CC2)c1,12.6%
6,CCc1ccccc1NC(=O)N1CCN(Cc2nc(-c3cccc(Cl)c3)oc2C)CC1,17.6% [at 10 µM]
7,Cc1oc(-c2cccc(Cl)c2)nc1CN1CCN(C(=O)Nc2cccc(Cl)c2)CC1,10.8% [at 0.35 µM]
8,Cc1ccc(Cl)cc1NC(=O)N1CCN(Cc2nc(-c3cccc(Cl)c3)oc2C)CC1,11.1% [at 10 µM]
9,CCc1nc(OCC(=O)Nc2cc(C)ccc2C)c2ccccc2n1,10.4% [at 2.6 µM]
10,Cc1ccc(CC(=O)N2CCC3(CC2)Nc2cc(F)ccc2-n2cccc23)cc1,-4.79% [at 0.35 µM]
11,CC(C)NC(=O)N1CC[C@@H]2[C@H]1c1cc(-c3ccc(F)cc3)ccc1N(C)[C@H]2CO,-31.5%
12,CC(C)NC(=O)N1CC[C@@H]2[C@@H](CO)N(C)c3ccc(-c4ccc(F)cc4)cc3[C@@H]21,26.2% [at 5 µM]
13,COc1ccc2c(c1)NC1(CCN(C(=O)c3ccccc3F)CC1)c1cccn1-2,8.8% [at 5 µM]
14,CN1c2ccc(C#Cc3cccnc3)cc2[C@@H]2[C@@H](CCN2C(=O)c2cccc(F)c2)[C@H]1CO,11.4%
15,Fc1ccc(N2CCN(c3nc(-c4ccc(Cl)cc4)nc4ccccc34)CC2)cc1,8.24%
16,CCCCC(=O)Nc1ccc(-c2nc(-c3ccc(C)cc3C)co2)cc1,37.3% [at 10 µM]
17,O=S(=O)(c1cccs1)N1CCC2(CC1)NCCN=C2NCc1ccccc1Cl,-8.05% [at 1.35 µM]
18,Cc1ccc(S(=O)(=O)N2CCC3(CC2)NCCN=C3NCc2ccccc2F)c(C)c1,-12.4%
19,O=C(NCCc1csc(-c2ccccc2)n1)[C@H]1CCCN1C(=O)Cc1ccc(F)cc1,-17.3% [at 0.16 µM]
20,CCc1nc(OCC(=O)Nc2ccc(C)cc2C)c2ccccc2n1,12.9% [at 10 µM]
21,Cc1cc(C)cc(NC(=O)Nc2ccc(-c3nc(-c4ccccc4)co3)cc2)c1,19.9% [at 1.35 µM]
22,Cc1ccc(-c2nc(Cn3nnc(-c4nc(-c5ccc(OC(C)C)cc5)no4)c3C)c(C)o2)cc1,12.6% [at 0.16 µM]
23,Cc1cc(C)cc(NC(=O)N2CCN(Cc3nc(-c4ccccc4C)oc3C)CC2)c1,8.24% [at 1.35 µM]
24,Cc1ccc(Cl)cc1NC(=O)Nc1ccc(-c2nc(-c3ccccc3)co2)cc1,-20.1% [at 0.16 µM]
25,Cc1ccc(-c2nc(Cn3nnc(-c4nc(-c5cccc(F)c5)no4)c3C)c(C)o2)cc1,3.99%
26,Cc1ccc(C)c(-c2coc(-c3ccc(NC(=O)NCCc4ccccc4)cc3)n2)c1,29.4%

row,Compound,max activity
1,OC[C@H]1[C@@H](c2ccc(C#Cc3ccccc3F)cc2)[C@@H]2CN(CC3CCOCC3)CCCCN12,9.11% [at 1.2 µM]
2,C[C@H]1[C@H](NC(=O)/C(=N\OC(C)(C)C(=O)O)c2csc(N)n2)C(=O)N1S(=O)(=O)O,14% [at 21 µM]
3,COc1ccc2c(c1)NC1(CCN(C(=O)Cc3ccccc3C)CC1)c1cccn1-2,-9.29% [at 0.16 µM]
4,CCc1nc(OCC(=O)Nc2ccc(C)cc2Br)c2ccccc2n1,-11.9% [at 2.6 µM]
5,COc1ccc(CCNc2nc(SCc3ccc(F)cc3)nc3ccccc23)cc1OC,-14.5% [at 5 µM]
6,CCOC(=O)C(=O)Nc1ccc(-c2nc(-c3ccccc3)co2)cc1,10.7% [at 5 µM]
7,Cc1ccc(-c2nc(Cn3nnc(-c4nc(-c5cccc(Br)c5)no4)c3C)c(C)o2)cc1,7.23% [at 0.16 µM]
8,CCOc1ccc(C(=O)N2CCC(C(=O)NCCc3csc(C)n3)CC2)cc1,13.7%
9,Cc1ccc(C)c(-c2coc(-c3ccc(NC(=O)Cc4cccs4)cc3)n2)c1,19.4%
10,O=C(CC1N=C2c3ccccc3N=C(SCc3cc(=O)n4ccccc4n3)N2C1=O)NCc1ccc(F)cc1 (stereo unspecified),17.7% [at 2.6 µM]
11,COc1ccc(CCC(=O)N2CCC3(CC2)Nc2cc(F)ccc2-n2cccc23)cc1,14.7% [at 0.68 µM]
12,O=C(Nc1ccc(-c2nc(-c3cccc(Br)c3)co2)cc1)Nc1ccc2c(c1)OCCO2,9.52% [at 0.16 µM]
13,Cc1ccc(-c2nc(CN3CCN(C(=O)Nc4cccc(C)c4C)CC3)c(C)o2)cc1,12.5% [at 10 µM]
14,COc1ccc(-c2nc(NCc3ccccc3)c3ccccc3n2)cc1,16.2%
15,CN(CCNc1nc(-c2ccc(Cl)cc2)nc2ccccc12)C1CCCCC1,-24.3% [at 2.6 µM]
16,COc1ccc(CNc2nc(-c3ccc(OC)cc3)nc3ccccc23)cc1,-17.8% [at 10 µM]
17,COc1ccc(-c2nc(NCCCc3ccccc3)c3ccccc3n2)cc1,-17% [at 1.35 µM]
18,CCCNc1nc(-c2ccc(OC)cc2)nc2ccccc12,-34.8% [at 0.35 µM]
19,CCCCNc1nc(-c2ccc(OC)cc2)nc2ccccc12,22.7%
20,COc1ccc(-c2nc(NCCN(Cc3ccco3)C3CCCC3)c3ccccc3n2)cc1,-27.6% [at 2.6 µM]
21,COc1ccc(-c2nc(NCCC(C)C)c3ccccc3n2)cc1,-29.2% [at 0.68 µM]
22,Cc1ccc2[nH]cc(CCNC(=O)c3cc(-c4ccccn4)nc4ccccc34)c2c1,11.1%
23,CCCCN(C)C(=O)Cn1c(=O)c(S(=O)(=O)c2ccccc2)cc2ccccc21,11.6%
24,Cc1ccc(-c2coc(-c3ccc(NC(=O)Nc4ccc5c(c4)OCO5)cc3)n2)c(C)c1,49.1%
25,Cc1ccc(C(=O)N2CCC3(CC2)Nc2cc(F)ccc2-n2cccc23)cc1,6.63% [at 0.16 µM]
26,CSc1ccc(CNC(=O)COc2nc(C)nc3ccccc23)cc1,-10.1% [at 5 µM]

row,Compound,max activity
1,CCOc1ccc(NC(=O)N2CCc3nc(-c4cccc(OC)c4)sc3C2)cc1,6.38%
2,COc1ccc(-c2nc(Cn3nnc(-c4nc(-c5ccc(F)cc5)no4)c3C)c(C)o2)cc1,-9.56% [at 5 µM]
3,COc1ccc(-c2nc(NCCc3cc(OC)ccc3OC)c3ccccc3n2)cc1,10.1%
4,COc1ccc(-c2nc(NCCc3ccccc3)c3ccccc3n2)cc1,-16% [at 10 µM]
5,CCOC(=O)C1CCN(c2nc(-c3ccc(OC)cc3)nc3ccccc23)CC1,-8.44% [at 0.68 µM]
6,Cc1nc(-c2ccc(C(=O)N3CCC(C)CC3)cc2)cs1,19%
7,COc1ccc(Cl)cc1NC(=O)CN1CCC2(CC1)N=C(c1cccc(F)c1)C(=O)N2,7.5% [at 5 µM]
8,CCOc1ccc(C(=O)N2CCC3(CC2)Nc2cc(OC)ccc2-n2cccc23)cc1,8.9%
9,COc1ccc(NC(=O)COc2nc(C)nc3ccccc23)c(OC)c1,17.4% [at 0.16 µM]
10,O=S(=O)(c1ccc(F)cc1)N1C[C@@H]2N[C@H](C1)C2c1ccc(/C=C/c2ccccc2)cc1 (stereo partly specified),26.3%
11,Cc1ccc(CN2CC3CN(Cc4cccc(F)c4)CC3C2)s1 (stereo unspecified),10.1%
12,COc1ccc(OC)c(NC(=O)Nc2ccc(-c3nc(-c4cc(C)ccc4C)co3)cc2)c1,-12.9% [at 0.35 µM]
13,Cc1nc(OCC(=O)Nc2ccccc2C(F)(F)F)c2ccccc2n1,21.7% [at 0.16 µM]
14,CCN1CCO[C@@H]2CN(C(=O)CC3Cc4ccccc4C3)C[C@@H]2C1,43.5%
15,O=C1CCc2cc(NC(=O)C(F)(F)F)ccc2N1,-12.7% [at 2.6 µM]
16,O=C1CCc2cc(NC(=O)c3ccc(OC(F)(F)F)cc3)ccc2N1,-8.43% [at 0.35 µM]
17,O=C1CCc2cc(NC(=O)c3ccc(C(F)(F)F)cc3)ccc2N1,-7.37% [at 1.35 µM]
18,Cc1ccc(C)c(C(=O)Nc2ccc3c(c2)CCC(=O)N3)c1,-6.43% [at 1.35 µM]
19,Cc1ccc(CC(=O)Nc2ccc3c(c2)CCC(=O)N3)cc1,7.74%
20,Cc1ccc(C(=O)Nc2ccc3c(c2)CCC(=O)N3)c(C)c1,42%
21,CC(C)N1CCN(CC#N)C2(CCN(C(=O)c3ccc[nH]3)C2)C1=O (stereo unspecified),43.6%
22,COc1ccc(CC(=O)Nc2ccc(-c3nc(-c4ccccc4)co3)cc2)cc1,-7.29% [at 1.35 µM]
23,CCOc1ccccc1-c1nc(CN(c2ccc(OC)cc2)S(=O)(=O)c2ccccc2)c(C)o1,7.8%
24,O=C(Cn1c(=O)c(S(=O)(=O)c2ccccc2)cc2ccccc21)N1CCCC1,-8.97% [at 0.16 µM]
